hcDAF12 agonist: H. contortus DAF-12 nuclear receptor activators, primary screen, cell-based, luminescence, HEK293, lit1-tk-luc reporter; HEK293 hcDAF-12 lit1-tk-luc reporter; 0% DMSO, 100% Δ7-dafachronic acid; activation, % at 6.8 µM; 1.4% of 370,000 active; AID 652067, 2013;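 active = activation above the mean of all tested compounds plus 3 SD, cut at about 5.5% in these data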
ssDAF12 agonist: S. stercoralis DAF-12 nuclear receptor activators, primary screen, cell-based, luminescence, HEK293, GRIP1 co-expression, lit1-tk-luc; 1% of 370,000 active; AID 652126, 2013; HEK293 ssDAF-12/GRIP1 lit1-tk-luc reporter; % of 3 µM dafachronic acid response; Nuclear hormone receptor DAF-12 (Strongyloides stercoralis); activation, % at 6.8 µM;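 active = activation above the mean over all tested compounds plus 3 SD, cut at about 0.9% in these data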
DAX1 inh-1: DAX1 (NR0B1) inhibitors, primary screen, cell-based, HEK293, Gal4-DAX1, luciferase luminescence; HEK293 Gal4-DAX1 luciferase reporter; 0.99% of 340,000 active; inhibition, % at 6.75 µM; AID 504766, 2011;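 active = inhibition above the mean over all tested compounds plus 3 SD, cut at about 4.2% in these data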;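 note: inhibition shows as a rise in luminescence from relieved DAX1 repression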
DAX1 inh-2: DAX1 (NR0B1) inhibitors on StAR promoter, primary screen, cell-based, luminescence, SF-1 (NR5A1), full-length DAX-1. HEK293T StAR-luciferase reporter, SF-1/DAX-1 repression relief. inhibition, % at 6.8 µM. 1.1% of 370,000 active;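 active = inhibition above the mean over all tested compounds plus 3 SD, cut at about 3.6% in these data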;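 note: higher inhibition means more luminescence from relief of DAX-1 repression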
hgDAF12 agonist: H. glycines DAF-12 receptor agonists, primary screen, cell-based, luminescence, HEK293, GAL4 fusion, UAS-luciferase. Nuclear hormone receptor DAF-12 (Heterodera glycines), GAL4 fusion. HEK293 GAL4-hgDAF12 UAS-luciferase reporter, agonist luminescence; normalized to butyrate control. activation, % at 6.8 µM. 1.8% of 370,000 active. AID 687014, 2013;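 active = activation above a cutoff set at the mean of all screened compounds plus 3 SD, cut at about 10% in these data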
DAX1 conf: DAX1 (NR0B1) inhibitors relieving SF-1 repression, confirmation, cell-based, luminescence, HEK293T, full-length DAX-1, SF-1 activated StAR promoter; shares compounds with DAX1 inh-2; HEK293T StAR-promoter luciferase reporter, SF-1/DAX-1 repression; inhibition, % at 6.8 µM; 87% of 2,400 active;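 active = inhibition above the average of every tested compound plus 3 SD, cut at about 3.8% in these data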
Target sequence (P51843 whole entry, looked up): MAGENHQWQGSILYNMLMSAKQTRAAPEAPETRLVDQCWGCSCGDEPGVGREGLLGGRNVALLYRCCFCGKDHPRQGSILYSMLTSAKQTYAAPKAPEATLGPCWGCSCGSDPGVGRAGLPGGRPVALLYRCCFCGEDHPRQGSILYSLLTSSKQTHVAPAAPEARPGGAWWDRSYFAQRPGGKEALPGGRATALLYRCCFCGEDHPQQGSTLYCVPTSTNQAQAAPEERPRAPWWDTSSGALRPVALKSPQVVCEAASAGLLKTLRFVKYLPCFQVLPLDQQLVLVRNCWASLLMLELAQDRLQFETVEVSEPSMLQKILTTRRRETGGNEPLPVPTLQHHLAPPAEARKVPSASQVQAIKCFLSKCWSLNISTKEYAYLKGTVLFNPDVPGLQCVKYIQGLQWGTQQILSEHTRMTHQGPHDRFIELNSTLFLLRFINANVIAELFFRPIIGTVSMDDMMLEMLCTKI
SF1 AF2mut Luc: StAR reporter signal changes without DAX1, counter-screen for DAX1 inhibitor project, cell-based, luminescence, AF-2 mutant SF-1, transactivation | shares compounds with DAX1 inh-2 | HEK293 StAR-luciferase, SF-1 AF2 mutant | inhibition, % at 6.8 µM | 78% of 2,400 active | AID 652136, 2013;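 active = inhibition above the mean of all tested compounds plus 3 SD, cut at about 3% in these data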
Of the large screens only hits and unclear results are named; the others gave an inactive call (follow-up assays come after a bar, where shown). A selection: hits, their analogues and other compounds. The true share with any hit is near 4.1%.

COc1cccc(NC(=O)C2CCCN2C(=O)Nc2cccc3c2OCO3)c1 (configuration not stated)	none (no result: DAX1 inh-1)
Cc1ccc(-n2c(SCC(=O)Nc3cccc4ccccc34)nnc2-c2cnccn2)cc1	none (no result: DAX1 inh-1)
O=C(CSc1ccccn1)Nc1ccc2c(c1)OCCO2	none
CCCC(=O)NC(=S)Nc1cccc(NC(=O)c2ccccc2)c1	none
COC(=O)c1cc(-c2ccccc2)c(=O)n2c1CCC2	none (no result: DAX1 inh-1)
Cc1ccc(S(=O)(=O)N(C)Cc2ccc(C(=O)N/N=C/c3ccc(OC(F)F)cc3)cc2)cc1	DAX1 inh-1 6.2
O=C(CSc1nc2[nH]c(=O)cc(O)c2s1)Nc1ccc(Br)cc1	DAX1 inh-2 8.7 | DAX1 conf inactive | SF1 AF2mut Luc inactive
CCOc1ccc(-n2c(SCC(=O)Nc3ccc(S(=O)(=O)Nc4cc(C)nc(C)n4)cc3)nnc2-c2ccc(C)cc2)cc1	none (no result: DAX1 inh-1)
CCC(C)c1ccc(OCC(=O)Nc2cccc(C(=O)Nc3ccc(C(=O)O)cc3)c2)cc1 (configuration not stated)	DAX1 inh-2 4.0
Cc1cnc(C(=O)Nc2ccc(F)cc2)cn1	none
O=C(Cn1nnc(-c2ccc3c(c2)OCO3)n1)Nc1ccccc1C(=O)O	DAX1 inh-2 4.9 | DAX1 conf inactive | SF1 AF2mut Luc 3.1
COC(=O)C1=CN(c2ccc(C(C)(C)C)cc2)C(N)=C(C#N)C1c1cccc2ccccc12 (configuration not stated)	DAX1 inh-2 5.2 (no result: DAX1 inh-1) | DAX1 conf inactive | SF1 AF2mut Luc inactive
Cc1csc(-c2nc3ccccc3n2C(C)c2nc3ccccc3[nH]2)c1 (configuration not stated)	hcDAF12 agonist 5.7 (no result: DAX1 inh-1)
CC(C)(C)n1cnc2cc(NC(=O)c3cccs3)ccc21	DAX1 inh-2 5.6 | DAX1 conf 8.6 | SF1 AF2mut Luc 5.9
Oc1ccc(/C=C/c2ccc3cccc(O)c3n2)cc1Br	hgDAF12 agonist 10
CCCCCCCCN1C(=O)[C@@H](CC(=O)NCCc2ccccc2OC)C[C@@]2(C(=O)OC)C1=C[C@H](COCc1ccccc1)O[C@@H]2C	none (no result: DAX1 inh-1)
CC(C)CCN1C(Nc2ccccc2)=NC[C@@H]1CC(C)C	hcDAF12 agonist 6.3
COc1ccc(-c2[nH]ncc2CN2CCCO2)cc1F	none
COC(=O)C1=C(C)N(Cc2ccc(C(F)(F)F)cc2)C(=NCc2ccc(C(F)(F)F)cc2)NC1c1cccc(C(F)(F)F)c1 (configuration not stated)	none (no result: DAX1 inh-1)
Cc1cc(C)cc(NC(=O)COC(=O)c2n[nH]c3ccccc23)c1	hgDAF12 agonist 12
CCOC1=C2CN(S(=O)(=O)c3ccc(C)cc3)[C@@H](c3cccs3)C[C@H]2[C@H]2C(=O)N(c3ccccc3)C(=O)[C@H]2C1	DAX1 inh-2 4.5 (no result: DAX1 inh-1) | DAX1 conf inactive | SF1 AF2mut Luc inactive
COc1cc(C(=O)c2cc3c(cc2C)OCO3)cc(OC)c1OC	DAX1 inh-2 6.5 (no result: DAX1 inh-1) | DAX1 conf 12.8 | SF1 AF2mut Luc inactive
O=C(/C=C/c1ccco1)Nc1ccccc1C(=O)O	DAX1 inh-2 4.6, hgDAF12 agonist 13.2 (no result: DAX1 inh-1) | DAX1 conf 9.3 | SF1 AF2mut Luc 5.7
NC(=O)COC(=O)C12CC3CC(CC(O)(C3)C1)C2	none
O=C(NC1CCCCN(Cc2cccc(C(F)(F)F)c2)C1=O)c1cccc(F)c1 (configuration not stated)	none (no result: DAX1 inh-1)
CCOC(=O)CC(=O)Nc1nc2ccccc2s1	none
O=C(Cn1cc(COC(=O)c2c3ccccc3cc3ccccc23)nn1)c1ccc(O)cc1	none (no result: DAX1 inh-1)
C[C@H](CO)N1C[C@H](C)[C@@H](CN(C)C(=O)CN2CCOCC2)Oc2cc(Br)ccc2S1(=O)=O	none
Cc1ccccc1C(=O)N/N=C/c1ccccn1	hgDAF12 agonist 12.9
COc1ccc(/C=N/NC(=S)Nc2cccc(C(=O)O)c2)cc1OC	none
O=C(CSc1nc2[nH]c(=O)cc(O)c2s1)Nc1cccc(Br)c1	DAX1 inh-2 5.7 | DAX1 conf inactive | SF1 AF2mut Luc inactive
N#Cc1c(NC(=O)/C=C/c2ccco2)sc2c1CCCC2	hcDAF12 agonist 6.2, DAX1 inh-2 5.1 | DAX1 conf 31.4 | SF1 AF2mut Luc inactive
Nc1cccc2c1C(=O)c1ccc(Cl)cc1C2=O	DAX1 inh-2 3.7
Nc1[nH]n(-c2ccccc2)c(=O)c1N=Nc1ccccc1[N+](=O)[O-]	none
CC(C)CNc1cccc2c1S(=O)(=O)N(Cc1cn(Cc3ccc(F)cc3)nn1)Cc1ccccc1O2	none (no result: DAX1 inh-1)
COc1cccc(NC(=O)C(=O)N/N=C(\C)CC(=O)Nc2ccc(NC(C)=O)cc2)c1	DAX1 inh-2 5.8, hgDAF12 agonist 13 | DAX1 conf 5.9 | SF1 AF2mut Luc 5.8
Cc1cccc(CCN2C(Nc3ccccc3)=NC[C@@H]2CC(C)C)c1	DAX1 inh-1 6.7
C=CCN(C(=O)[C@@H](C1CC1)[C@@H](O)c1ccc2ccccc2c1)c1ccccc1	none (no result: DAX1 inh-1)
CC1CC(=O)c2cnc(NCc3ccco3)nc2C1 (configuration not stated)	none
O=C(NCC1COc2ccccc2O1)c1ccc(-n2cncn2)c([N+](=O)[O-])c1 (configuration not stated)	none
Cc1cc(N2CCC[C@@H]2C)nc2ccccc12	none (no result: DAX1 inh-1, DAX1 inh-2)

Source: PubChem
